Bioassay records from PubChem BioAssay.
RE007 growth inh – less growth of the S. pombe RE007 Vpr strain. 0.21% of 360,000 active. Potency, µM (doses to about 92.2 µM), without a hit: at the top dose activity change, negative = less growth, most hits filed as inhibitors. S. pombe RE007 Vpr strain, BacTiter-Glo ATP luminescence, 24 h. AID 651644; active = well fitted falling curve with a large enough effect; inconclusive = small, poorly fitted or top-dose-only effect; inactive = no such curve, though single readings can be large or run the other way; note: potency is the fitted concentration of half-maximal effect; % is set by controls: 0 for no effect and ±100 for the full control effect; nearly all actives have a fitted effect of over 50% in size
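Fission yeast RE007 carrying one integrated HIV-1 vpr copy, seeded at OD 0.01 in PMG+AL medium with 23 nL pinned compound. Grown 24 h at 30 degrees; viability read by BacTiter-Glo luminescence after 5 min.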
CHX counter – affects cycloheximide protein synthesis inhibition readout, counter-screen. cell reporter, cycloheximide protein synthesis inhibition counterscreen. 12% of 300,000 active. AID 2314. max response, %; in the data active = max response mostly above about 13%, no sharp cut-off; inactive = mostly below about 14%; note: read at 38.3 µM for the half of the compounds with a filed dose; 0% is about no effect
FBPA Giardia inh – blocks Giardia fructose-bisphosphate aldolase activity; 0.71% of 290,000 active; purified Giardia FBPA; Potency, µM (top dose mostly 59.6 µM), for inactives: at the top dose activity, negative = inhibition, hits mostly inhibitors; note: potency is the fitted concentration of half-maximal effect; % is set by controls: 0 for no effect and ±100 for the full control effect; nearly all actives have a fitted effect of over 55% in size
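Giardia FBPA (40 nM reagent) was preincubated 10 min at RT with compound (up to 57.5 uM final), then substrate plus GAPDH/TPI/NAD/arsenate coupling system with diaphorase/resazurin was added; resorufin fluorescence (525/598 nm) was read after 20 min.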
Shiga toxin inh – Shiga toxin inhibition. Vero cells, Shiga toxin protein synthesis inhibition reporter. inhibition, % at 38.7 µM. 9.2% of 290,000 active. AID 2315; in the data active = inhibition mostly above about 28%, no sharp cut-off; inactive = mostly below about 43%; note: 0% is about no effect
Tb PYK inh – T. brucei pyruvate kinase inhibition | Q57TT1 | TbPYK enzyme, Kinase-Glo Plus ATP luminescence, 45 min | Potency, µM (doses to about 76.8 µM), for inactives: top-dose activity, negative = inhibition, usual class: inhibitors | 0.12% of 410,000 active | AID 624173; note: potency is the fitted concentration of half-maximal effect; % is set by controls: 0 for no effect and ±100 for the full control effect; nearly all actives have a fitted effect of over 50% in size
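TbPYK + substrate in 50 mM TEA pH 7.2, 100 mM KCl, 10 mM MgCl2, 0.05% BSA, 0.01% Tween-20; cpd pinned; ADP 130 uM final; 45 min RT; Kinase-Glo Plus 10 min; luminescence endpoint.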
LmPK inhibitor – blocks Leishmania mexicana pyruvate kinase activity; purified LmPK, Kinase-Glo ATP luminescence, 1 h; Potency, µM (highest dose often 57.5 µM), inactives show at the highest dose activity change, negative = inhibition, most hits filed as inhibitors; 0.37% of 290,000 active; AID 1721; note: potency is the fitted concentration of half-maximal effect; % is set by controls: 0 for no effect and ±100 for the full control effect
Target sequence (Q27686 whole entry, looked up): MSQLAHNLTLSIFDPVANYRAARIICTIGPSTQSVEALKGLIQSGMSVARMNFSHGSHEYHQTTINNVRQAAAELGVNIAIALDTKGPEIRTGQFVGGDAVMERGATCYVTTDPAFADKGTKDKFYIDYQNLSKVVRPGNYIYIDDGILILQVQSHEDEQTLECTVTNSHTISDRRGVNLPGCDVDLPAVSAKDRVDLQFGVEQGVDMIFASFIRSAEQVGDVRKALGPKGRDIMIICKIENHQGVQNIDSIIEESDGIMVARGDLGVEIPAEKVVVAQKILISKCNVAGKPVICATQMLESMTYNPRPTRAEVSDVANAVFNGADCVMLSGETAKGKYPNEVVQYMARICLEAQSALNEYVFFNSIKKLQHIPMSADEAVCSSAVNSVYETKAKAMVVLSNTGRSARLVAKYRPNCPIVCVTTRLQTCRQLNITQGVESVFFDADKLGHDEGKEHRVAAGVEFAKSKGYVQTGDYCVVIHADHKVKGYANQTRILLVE
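Purified LmPK (0.1 nM) converted ADP (0.1 mM) to ATP with PEP (0.5 mM) in imidazole buffer pH 7.2 with KCl and MgCl2, 1 h at room temperature. ATP was read by Kinase-Glo luminescence; data normalized to uninhibited and no-enzyme controls.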
Active calls of the source: *; ? = inconclusive; . = no result given; + = active, no number; [ ] = dose if it differs, or a comment. The sample as a whole holds a higher share of hits than the screen did. Unless noted, calls come from the whole dose curve; as a rule, active = well fitted curve in the direction sought with a large enough effect; inconclusive = small, poorly fitted or top-dose-only effect, or another doubt; inactive = no such curve, though single readings can be large; an effect the other way counts as inactive or inconclusive.

SMILES | RE007 growth inh | CHX counter | FBPA Giardia inh | Shiga toxin inh | Tb PYK inh | LmPK inhibitor
CCC12CN3CC(CC)(CN(C1)C3c1ccc(OCc3ccccc3)cc1)C2=O (configuration not stated) | . | . | . | . | 0% | .
Cc1ccc(NC(=O)c2nc(S(=O)(=O)Cc3ccccc3)ncc2Cl)cc1 | -8% | 12 | 0% | 23 | 6% | -4%
CCS(=O)(=O)n1nc(-c2ccc(C)cc2)nc1N | 2% | 9.4* | 3% | 9 | 3% | 2%
Cc1ccc(CNC(=O)CN(C)S(=O)(=O)c2cccs2)cc1 | 0% | 28* | 1% | 23 | -2% | -1%[11.5 µM]
Cn1nc(NC(=O)C(F)(F)F)c2ncc(-c3ccc(Cl)cc3)nc21 | . | 41* | 6% | 68* | 1% | 0%
Cc1ccc(N/N=C(\C#N)C(=N)N2CCOCC2)cc1 | -5% | 56* | -4% | + | 4% | -1%
COc1ccc2oc(=O)cc(CN3CCN(C(=O)c4ccccc4F)CC3)c2c1 | . | . | . | . | 0% | .
COc1ccc(CCNC(=O)c2cc3c(=O)n4ccccc4nc3n(Cc3ccco3)c2=N)cc1OC | 4% | 15* | . | 18 | 5% | -7%
COc1ccc(-c2c(C)nc3c(-c4ccc(F)cc4)cnn3c2N)cc1 | -2% | 66* | -2% | 53* | 0% | 9%
Cc1ccc(C(=O)Nc2ccc(N3CCCC3)cc2)c(C)c1 | -13% | 15* | ? | 41 | -12% | -1%
O=c1[nH]c(/C=C/c2ccccc2[N+](=O)[O-])nc2ccccc12 | -24% | 9 | 5% | -7 | -6% | -2%
Cc1c(Cl)cccc1NC(=O)CC(c1ccc(F)cc1)N1Cc2ccccc2C1=O (configuration not stated) | . | . | . | . | 5% | .
COc1ccc(-c2nc(NC(=O)CSCCO)sc2C)cc1 | -11% | 24 | 2% | 70* | 3% | -4%
Cc1ccc2nc(-c3cc(N)cc(N)c3)oc2c1 | -7% | 17* | -13% | 36 | -1% | ?
Cc1onc(-c2ccccc2)c1-c1ccc(S(N)(=O)=O)cc1 | 24% | 38* | 12% | 69* | 2% | 7%
CC(C)N1C(=O)CN(C2CCCCCC2)C(=O)C1c1ccccc1F (configuration not stated) | -1% | 60* | 0% | 187* | -5% | 1%
Cc1nc(N2CCCCC2)c2sc(=S)n(C)c2n1 | 16% | -2 | 4% | 9 | -10% | -1%
S=c1[nH]c2ccccc2o1 | -1% | 13* | -18% | 83* | -13% | 2%
COC(=O)[C@]12CCCCC=C1N(Cc1ccc(Cl)cc1Cl)C(=O)[C@H](CC(=O)NCCCCc1ccccc1)C2 | 7% | . | . | . | 1% | .
O=C(NCc1cccnc1)c1ccc(S(=O)(=O)Nc2ccccc2)cc1 | 9% | . | . | . | 2% | .
O=c1oc2ccccc2c(Nc2ccc3ccccc3c2)c1[N+](=O)[O-] | -18% | 22* | -14% | 105 | 4% | -2%
O=C(NNC(=O)c1ccccc1O)c1cccc(Br)c1 | -3% | 25* | -8% | 51* | -1% | 5%
COc1ccccc1C(=O)Nc1ccc2c(c1)CN(C(=O)CSC)CC2 | 4% | 9 | 1% | 27 | 4% | 1%
CCN(C1CCS(=O)(=O)C1)S(=O)(=O)c1ccc2ccccc2c1 (configuration not stated) | 4% | . | . | . | -17% | .
Cc1ccc(S(=O)(=O)NN2C(=O)c3ccccc3NC2c2ccccc2)cc1 (configuration not stated) | 5% | 24* | 3% | 98* | -1% | 7%
SMILES | RE007 growth inh | CHX counter | FBPA Giardia inh | Shiga toxin inh | Tb PYK inh | LmPK inhibitor
Cc1cc(NCc2ccccc2)nc2ccccc12 | -5% | 15 | 1% | 19 | -4% | 6%
Cn1cc(S(=O)(=O)Nc2ccc(F)c(Cl)c2)c(=O)n(C)c1=O | 9% | -4 | -5% | 9 | 0% | 1%
C/C(=N/OC(=O)c1ccccc1Br)c1ccc(C)cc1 | -6% | 66* | 0% | 139* | 4% | -7%
COc1cc(C(=O)Oc2ccc3c(c2)OCC3=O)cc(OC)c1OC | 6% | -2 | 5% | -12 | -4% | -5%
Cc1nc2cc(NS(=O)(=O)c3ccccc3F)ccc2s1 | -3% | 4 | -27% | 9 | -2% | 5%
COc1ccc(CNC(=O)Nc2cc(C)cc(C)c2)cc1 | -5% | 24* | 1% | 48* | 2% | 3%
COc1cc(C2CC(=O)Nc3cc4c(cc32)OCCO4)cc(OC)c1O (configuration not stated) | . | . | . | . | -1% | .
CC[C@H](C)[C@H](N)C(=O)N[C@H](C(=O)N[C@@H](CO)C(=O)N[C@@H](C)C(=O)N[C@H](C(=O)N[C@H](C(=O)NCC(=O)N[C@H](C(=O)N[C@@H](CC(C)C)C(=O)O)[C@@H](C)CC)C(C)C)C(C)C)[C@@H](C)CC | . | -1 | 1% | -5 | . | .
O=C(Nc1cccc(OCc2cc(=O)n3ccccc3n2)c1)Nc1cccc(C(F)(F)F)c1 | . | . | . | . | -9% | .
CCCCC(CC)CNC(=O)CN1C(=O)CSc2ccc(S(=O)(=O)N3CCOCC3)cc21 (configuration not stated) | . | . | . | . | -1% | .
Cc1ccc2oc(-c3ccc(Cl)c(NC(=O)c4cc5ccccc5o4)c3)nc2c1 | . | . | . | . | 3% | .
CC12CCC(C/C1=N/O)C2(C)CBr (configuration not stated) | -6% | -1 | 0% | -4 | -13% | 3%
O=C(Nc1ccc(C(=O)N2CCCCC2)cc1)c1cccs1 | ? | 19* | -2% | 68* | -18% | -17%
O=C(c1ccc2c3c(cccc13)CC2)C1CCCN(Cc2cccnc2)C1 (configuration not stated) | 1% | -1 | -1% | -21 | -5% | -2%
CCC(C)(C)c1ccc(Oc2cccc(C(=O)O)c2)cc1 | 5% | 39* | ? | 163* | -6% | 9%
CSc1cccc(NC(=O)/C=C/c2ccccc2)c1 | ? | 36* | -14% | 71* | -6% | 3%
COc1cc(C(=O)Nc2ccc(N(C)C)cc2)c([N+](=O)[O-])cc1OC | 1% | 41* | -2% | 107* | -6% | -8%
Cc1ccc(NC(=O)/C(C#N)=C/c2ccc(C)s2)c(C)c1 | -3% | 40* | 2% | 53 | 5% | 13%
Cc1c(NC(=O)c2ccccc2)cccc1[N+](=O)[O-] | . | 17* | -4% | + | -2% | -2%
Clc1ccc(Nc2nnc(Cc3ccncc3)c3ccccc23)cc1 | . | . | . | . | 0% | .
O=C(CNC(=O)c1ccc(F)cc1)NCc1ccc(Cl)cc1 | -1% | 0 | 0% | -6 | 15% | 1%
O=C(CSc1nnnn1C1CCCC1)Nc1ccccc1F | 0% | 13* | 1% | 31* | 1% | -1%
